Experimental data taken from PubChem BioAssay AID2314 (National Center for Advancing Translational Sciences (NCATS), 2010).
About 37,000 (12%) of roughly 300,000 compounds were called active. Rule as the data show it: active = max response mostly above about 13% (no sharp cut-off); inactive = mostly below about 14%. The sample as a whole holds a higher share of actives than the screen did.

test: Cycloheximide Counterscreen for Small Molecule Inhibitors of Shiga Toxin; details: cell reporter, cycloheximide protein synthesis inhibition counterscreen; active compounds read high; also: read at 38.3 µM for the half of the compounds with a filed dose; 0% is about no effect

Row | Compound | max response
1 | O=C(c1ccccc1)C(Cn1cncn1)C(Sc1ccccc1)c1ccccc1 (stereo unspecified) | -6.69% (inactive)
2 | CC(Cc1cccs1)NC(=O)c1cccc(Cl)c1 (stereo unspecified) | 54.9% (active)
3 | Cc1ccc(S(=O)(=O)N2CCC(C(=O)NCC3CCCO3)CC2)cc1 (stereo unspecified) | -2.91% (inactive)
4 | CCCc1nnc(SCC(=O)N2C(C)CCCC2C)n1CC (stereo unspecified) | 7.27% (inactive)
5 | Cc1c(C)c(C)c2[nH]c(=S)[nH]c2c1C | 0.294% (inactive)
6 | COC(=O)c1cc(NC(=O)c2cc(C(C)(C)C)nn2Cc2cccc(C)c2)ccc1N1CCOCC1 | -3.1% (inactive)
7 | CCN(c1ccc2c(c1)OCO2)S(=O)(=O)c1cc(Br)cc2c1N(C(=O)C1CC1)CC2 | 10.1% (inactive)
8 | O=C(CC1SCCNC1=O)Nc1ccc(Cl)c(Cl)c1 (stereo unspecified) | 17.5% (inactive)
9 | COc1cc(OC)cc(C(=O)Nc2ncc3c(n2)CC(C)(C)CC3=O)c1 | 9.17% (inactive)
10 | Cc1occc1C(=O)NNC(=S)NCC(C)C | -3.12% (inactive)
11 | COc1ccc(-c2cc(C3CCN(c4ncccc4[N+](=O)[O-])CC3)[nH]n2)cc1 | -2.37% (inactive)
12 | Cc1cccn2c(=O)c3cc(C(=O)NCC4CCCO4)c(=N)n(Cc4ccc(F)cc4)c3nc12 (stereo unspecified) | -1.9% (inactive)
13 | Cc1cc(C)nc(N/N=C/c2ccc([N+](=O)[O-])o2)n1 | 0.645% (inactive)
14 | COCCNC(=S)N/N=C/c1c(C)[nH]c2ccccc12 | 8.43% (inactive)
15 | O=C(N/N=C/c1ccc(O)cc1)/C(=C/c1ccc([N+](=O)[O-])cc1)NC(=O)c1ccccc1 | 5.92% (inactive)
16 | NC(=O)C1(C(N)=O)OC1c1ccc(Cl)cc1Cl (stereo unspecified) | -2.97% (inactive)
17 | O=C(N/N=C/c1c(Cl)[nH]c2ccccc12)c1sc2ccccc2c1Cl | 12.8% (active)
18 | COCCNC(=O)c1ccccc1NS(=O)(=O)c1ccc(C)c([N+](=O)[O-])c1 | -2.35% (inactive)
19 | COc1ccccc1-n1nnnc1S(=O)(=O)Cc1ccc(Cl)cc1 | 16.8% (active)
20 | COc1ccccc1N(C)C(=O)c1cc(S(=O)(=O)N2CCc3ccccc32)cn1C | 0.704% (inactive)
21 | COc1cccc(N(CC(=O)NC2CCCC2)C(=O)Cn2nnc(-c3ccc(C)o3)n2)c1 | -3.92% (inactive)
22 | CN(c1ccccc1)S(=O)(=O)c1ccc(Cl)c(C(=O)NCCc2c[nH]c3ccccc23)c1 | -2.81% (inactive)
23 | O=C(/C=C/c1ccco1)Nc1ccc(Oc2ccccc2)cc1 | 37.9% (active)
24 | CCOc1ccc(CNC(=O)C2CCCN(c3nnc(C)c4c(C)n(-c5ccccc5)nc34)C2)cc1 (stereo unspecified) | -1.93% (inactive)

Row | Compound | max response
25 | O=c1[nH]c(CSc2ccccc2)nc2c1oc1ccccc12 | -1.34% (inactive)
26 | Cc1cccc(N2CCN(C(=O)c3cccc(N4C(=O)C5C6C=CC(C6)C5C4=O)c3)CC2)c1C (stereo unspecified) | -6.3% (inactive)
27 | CCS(=O)(=O)N1CCC(N2CCN(c3ccccc3)CC2)CC1 | -2.51% (inactive)
28 | CCn1c(SCc2ccccc2)nc2c(c1=O)SCC2 | -1.78% (inactive)
29 | CCN1CCN(c2ccc(S(=O)(=O)N3CCCCC3)cc2NC(=O)Cc2c(Cl)cccc2Cl)CC1 | 44.2% (active)
30 | O=C(CSc1ccccc1)Nc1cc(Cl)ccc1Oc1ccccc1 | -2.3% (inactive)
31 | COC(=O)c1ccc2ccccc2c1OC1OC(CO)C(O)C(O)C1NC(C)=O (stereo unspecified) | 0.801% (inactive)
32 | O=C(Nn1cnc2ccccc2c1=O)c1ccccc1 | 18% (inactive)
33 | COCCN1CCn2c(nc3cc(NS(C)(=O)=O)ccc32)C1 | -4.53% (inactive)
34 | CCc1ccc2[nH]c(=O)c(Cc3ccccc3)c(O)c2c1 | 0.407% (inactive)
35 | Cc1ccc(OS(=O)(=O)c2ccc(-c3csc(C)n3)s2)c(C)c1 | 1.06% (inactive)
36 | CN(C)N1C(N)=C(C#N)C(c2ccc(Br)cc2)C2=C1CCCC2=O (stereo unspecified) | 11.2% (inactive)
37 | O=C(C1CCN(S(=O)(=O)c2ccc(Br)s2)CC1)N1CCN(c2ccccc2)CC1 | -2.23% (inactive)
38 | C/C(=N\OCC(=O)Nc1ccc(Br)cc1)c1cccs1 | 7.82% (inactive)
39 | CC(NC(=O)CNC(=O)Cc1cccc2ccccc12)c1ccc(S(N)(=O)=O)cc1 (stereo unspecified) | 4.99% (inactive)
40 | O=C1c2ccccc2C(=O)N1CCOc1ccc(F)cc1 | 34.9% (active)
41 | O=[N+]([O-])c1ccc2nc(-c3ccccn3)[nH]c2c1 | 51% (active)
42 | CN(CC#CCC(c1ccccc1)c1ccccc1)C(C)(C)C | -2.81% (inactive)
43 | Cc1ccsc1/C=C1\SC(N2CCOCC2)=NC1=O | 32.7% (active)
44 | COc1ccc(CCNC(=S)NC(=O)/C=C/c2ccc(C)cc2)cc1OC | 9.56% (inactive)
45 | COc1ccc(N(CC(=O)NC2CCCCC2)S(=O)(=O)c2c(C)[nH]c(=O)[nH]c2=O)cc1 | -1.68% (inactive)
46 | CCOC(=O)c1ccccc1NC(=O)CC1Nc2ccccc2NC1=O (stereo unspecified) | -6.08% (inactive)
47 | CC(C)(C)c1ccc(/C=C/C(=O)NCCCn2ccnc2)cc1 | -3.02% (inactive)
48 | Cc1ccc(S(=O)(=O)N(NC2=NS(=O)(=O)c3ccccc32)C(=O)c2ccccc2)cc1 | -4.47% (inactive)

Row | Compound | max response
49 | CCc1ccccc1NC(=O)CCOc1ccccc1 | 0.846% (inactive)
50 | Nc1scc(-c2ccncc2)c1Cl | 26% (active)
51 | O=C1CSC(c2cccc(F)c2)N1c1ccc(O)cc1 (stereo unspecified) | -1.44% (inactive)
52 | CC(=O)Nc1ccc(S(=O)(=O)N(C)CC(=O)NCCC2=CCCCC2)cc1 | 8.71% (inactive)
53 | Cc1ccc(CNC(=O)Cn2cnc(S(=O)(=O)N3CCCCC3)c2)o1 | 6.21% (inactive)
54 | Cc1cc(NC(=O)Nc2ccccc2)n(-c2ccccc2)n1 | 18.1% (active)
55 | CCn1nccc1C(=O)Nc1ccc(Cl)c(Cl)c1 | 35.7% (active)
56 | COc1ccc(Cn2c(=S)[nH]c3cc(C(=O)NCCCN4CCOCC4)ccc3c2=O)cc1 | -1.29% (inactive)
57 | Cc1nc(-c2ccc(NC(=O)c3cccs3)cc2)cs1 | 23.7% (active)
58 | CCS(=O)(=O)c1ccc(O)c(NC(=O)COc2ccc(Cl)cc2)c1 | -2.47% (inactive)
59 | NC(=O)c1cc2ccccc2o/c1=N/NC(=O)c1cccc(F)c1 | 8.31% (inactive)
60 | CCOc1ccc(OCc2ccc(C(=O)N(C)c3ccccc3)o2)cc1 | 2.57% (inactive)
61 | CC(C)c1ccc(NC(=S)NNc2ccc(Cl)c(C(=O)O)c2)cc1 | 38% (active)
62 | COc1ccc(C2/C=C\CN(C(=O)c3ccc(C)cc3)C(Cc3ccccc3)C(=O)N2Cc2ccc(F)cc2)cc1 (stereo unspecified) | 2.85% (inactive)
63 | O=C(O)CC/C(=C\c1cc2c(cc1Br)OCO2)c1nc2ccccc2s1 | 0.661% (inactive)
64 | O=C(Nc1ccncc1)c1cc2ccccc2o1 | 22.3% (active)
65 | NS(=O)(=O)c1cccnc1Nc1cccc(Cl)c1 | 5.31% (inactive)
66 | O=CN1CCN(C2CC(=O)N(c3ccc4c(c3)OCO4)C2=O)CC1 (stereo unspecified) | 11.4% (inactive)
67 | Cc1ccc(NC(=O)c2csc3c2CCCC3)cc1 | 46.6% (active)
68 | O=[N+]([O-])C(=c1ccc2c(c1)N1C3=C(CCCC3)CC3CCCCC31N=2)[N+](=O)[O-] (stereo unspecified) | 6.06% (inactive)
69 | COc1ccc(C(=O)Nc2ccc(F)cc2F)cc1 | 28.7% (inactive)
70 | C=CCn1c(SCC(=O)Nc2nc3ccccc3s2)nnc1-c1ccccc1O | 6.55% (inactive)
71 | O=C(c1cccc([N+](=O)[O-])c1)N1CCN(Cc2ccccc2)CC1 | -6.89% (inactive)
72 | O=C(CC1CCCCC1)NCc1ccc(F)cc1 | 24.8% (active)

Row | Compound | max response
73 | CC1CCN(C(=S)c2ccc(-c3ccc(Cl)cc3Cl)o2)CC1 | 8.41% (inactive)
74 | Nc1ccc(Nc2ccccc2)cc1 | -1.73% (inactive)
75 | S=c1[nH]nc(CSCc2ccc(Cl)cc2Cl)n1-c1ccccc1 | -1.69% (inactive)
76 | Cc1ccc(NC(=S)N(CCN(C)C)Cc2cccs2)cc1C | -3.5% (inactive)
77 | COc1cccc(C2CC(c3cccs3)=NN2C(=O)CSC2=NCCS2)c1OC (stereo unspecified) | -1.93% (inactive)
78 | Cc1ccc(S(=O)(=O)N(C)C)cc1NC(=O)/C=C/c1cccs1 | -3.65% (inactive)
79 | c1ccc(-c2cc(N3CCCCC3)c3ccccc3n2)cc1 | -6.32% (inactive)
80 | Cc1cccc2nc(CSc3nc4[nH]ncc4c(=O)n3-c3cccc(Cl)c3)cc(=O)n12 | 1.41% (inactive)
81 | CS(=O)(=O)N(CC(=O)N1CCOCC1)c1cccc(Cl)c1Cl | 4.45% (inactive)
82 | Cn1c(SCC(=O)c2ccc(F)cc2)nnc1-c1ccccn1 | 6.35% (inactive)
83 | CC(C)n1c(=S)[nH]c2cc(C(F)(F)F)ccc21 | 12.9% (inactive)
84 | O=C(Nc1ccccc1N1CCOCC1)c1ccc(OCc2cscn2)cc1 | -3.59% (inactive)
85 | CCOC(=O)C1=C(N)N(c2ccc(C)cc2)C2=C(C(=O)CCC2)C1c1cccs1 (stereo unspecified) | 5.25% (inactive)
86 | COc1cc(OC)c(C(=O)Nc2ccccc2-c2ccccc2)cc1OC | -1.49% (inactive)
87 | COc1ccc(C)cc1NC(=O)NCCCCc1ccccc1 | 7.65% (inactive)
88 | COc1ccc(Cl)cc1NC(=O)CN(C)C(=O)CNC(=O)C12CC3CC(CC(C3)C1)C2 | 6.85% (inactive)
89 | CC(=O)c1ccc(NC(=O)c2cc(-c3cccs3)on2)cc1 | 16.4% (active)
90 | CCC(=O)Nc1ccc(C(=O)N2CCN(C(=O)c3ccco3)CC2)cc1 | -1.69% (inactive)
91 | NC(=O)CN1CCCC1c1ccc2c(c1)OCCO2 (stereo unspecified) | 10.4% (inactive)
92 | Cn1c(=O)n(C)c2cc(S(=O)(=O)Nc3ccc(F)cc3)ccc21 | 1.27% (inactive)
93 | Cc1ccc(O)c(CNc2nc3ccccc3[nH]2)c1 | 19.7% (active)
94 | CCCN(CC1COc2ccccc2O1)C(=S)Nc1ccc(C)cc1 (stereo unspecified) | -5.79% (inactive)
95 | CC(=O)n1cc([C@H]2C=C(C(=O)N3CCOCC3)O[C@@H](OCc3ccc(CO)cc3)C2)c2ccccc21 | -0.396% (inactive)
96 | Cc1cc(O)c(C2(O)C(=O)Nc3ccccc32)cc1C (stereo unspecified) | -3.78% (inactive)
